L3MBTL1 inh – blocks human L3MBTL1; AlphaScreen L3MBTL1–H3K9me1 peptide binding; Potency, µM (top dose mostly 57.1 µM), hits mostly inhibitors; 0.66% of 230,000 active; Q9Y468; also: nearly all actives have a fitted effect of over 60% in size
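AlphaScreen assay: L3MBTL1 (50 nM final) was preincubated 30 min at room temperature with biotinylated H3(1-15)K9me1 peptide (75 nM final), then 30 min with library compounds; streptavidin donor and nickel chelate acceptor beads (10 ug/mL final) added, 30 min dark.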
HP1b binding inh – HP1-beta chromodomain-methylated histone interaction inhibition | AlphaScreen HP1-beta / biotin-H3K9me3 peptide binding | Potency, µM (doses to about 114 µM), actives largely listed as inhibitors | 0.56% of 390,000 active | AID 540317; also: nearly all actives have a fitted effect of over 70% in size
Target sequence (P83916 whole entry, looked up): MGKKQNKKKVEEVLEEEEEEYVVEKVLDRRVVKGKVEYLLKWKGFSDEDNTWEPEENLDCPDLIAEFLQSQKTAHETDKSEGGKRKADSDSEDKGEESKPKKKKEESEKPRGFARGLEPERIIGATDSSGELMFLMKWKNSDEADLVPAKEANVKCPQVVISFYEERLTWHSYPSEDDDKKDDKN
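Compound inhibition of the preformed complex between 50 nM HP1-beta and 50 nM biotinylated H3K9me3 peptide was read by AlphaScreen. Buffer was PBS pH 7.4 with 0.01% Tween-20. Incubations ran 30 min at room temperature, with 10 ug/mL donor/acceptor beads.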
VDR inh – inhibitors of human vitamin D receptor; P11473; VDR-SRC2-3 peptide fluorescence polarization, 2 h; Potency, µM, most hits filed as inhibitors; 0.93% of 400,000 active; AID 504847
Target sequence (P11473 whole entry, looked up): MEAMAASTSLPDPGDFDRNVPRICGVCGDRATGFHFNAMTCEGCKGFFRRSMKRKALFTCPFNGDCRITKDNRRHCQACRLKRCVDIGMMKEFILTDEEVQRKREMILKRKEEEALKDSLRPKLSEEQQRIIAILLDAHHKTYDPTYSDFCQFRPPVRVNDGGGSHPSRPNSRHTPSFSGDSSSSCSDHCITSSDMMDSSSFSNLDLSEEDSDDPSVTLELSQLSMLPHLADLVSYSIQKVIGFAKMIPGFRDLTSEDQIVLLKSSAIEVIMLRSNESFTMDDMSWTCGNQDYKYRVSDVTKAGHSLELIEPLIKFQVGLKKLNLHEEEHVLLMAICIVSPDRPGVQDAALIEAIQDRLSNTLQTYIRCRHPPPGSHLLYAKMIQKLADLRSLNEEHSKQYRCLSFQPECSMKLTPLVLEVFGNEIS
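Fluorescence polarization assay measuring small-molecule disruption of VDR binding to the coregulator peptide SRC2-3. Compounds were pin-transferred (23 nl) into the reagent mix and incubated 2 h at room temperature before reading.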
PLK1 PBD block – PLK1 (human) polo-box domain binding inhibition | P53350 | Plk1 PBD binding of FITC phosphopeptide, fluorescence polarization | Potency, µM, hits mostly inhibitors | 2.8% of 360,000 active | AID 720504; also: series mostly up to about 57 µM; nearly all actives have a fitted effect of over 65% in size
BAZ2B inh – inhibitors of human BAZ2B bromodomain. Q9UIF8. Potency, µM (doses to about 114 µM), usual class: inhibitors. AlphaScreen BAZ2B-H3K14Ac peptide displacement. AID 504333. 4.4% of 360,000 active; also: nearly all actives have a fitted effect of over 60% in size
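Compounds, titrated to a top concentration of 110 uM, were incubated 30 min at room temperature with preformed BAZ2B/acetyl-K14 H3 peptide complex (50 nM each). Proximity signal was measured by AlphaScreen after 20 min with beads.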
JMJD2A Tudor inh – inhibitors of human JMJD2A Tudor domain; O75164; 4.4% of 390,000 active; Potency, µM (highest dose often 114 µM), usual class: inhibitors; AlphaScreen JMJD2A-Tudor / H3K4me3 peptide binding; also: nearly all actives have a fitted effect of over 50% in size
VDR inh confirm – inhibits human vitamin D receptor, primary hit validation | VDR-coactivator inhibition assay, qHTS confirmation | Potency, µM, most hits filed as inhibitors | shares compounds with VDR inh | 89% of 840 active | AID 602199
VDR FP – blocks human VDR-coactivator binding in fluorescein assay. shares compounds with VDR inh. VDR-coactivator binding, fluorescein fluorescence polarization. Potency, µM (highest dose often 57.1 µM), actives largely listed as inhibitors. 48% of 840 active. AID 602200
VDR bla reporter – VDR (human) inhibition, cell-based beta-lactamase validation; shares compounds with VDR inh; AID 602202; 23% of 840 active; VDR beta-lactamase reporter cells, FRET ratio; cells co-treated with VDR agonist LG190178; Potency, µM (top dose mostly 46.1 µM), most hits filed as inhibitors
VDR cytotox – counter-screen for vitamin D receptor inhibitors: cytotoxicity | shares compounds with VDR inh | cytotoxicity counter-screen, cell viability, qHTS | Potency, µM (highest dose often 48.3 µM), usual class: cytotoxic | 18% of 840 active | AID 602204; also: nearly all actives have a fitted effect of over 75% in size
TbPYK confirm – Trypanosoma brucei pyruvate kinase inhibition, cherry-pick confirmation | AID 720569 | recombinant TbPYK, Kinase-Glo ATP luminescence | 67% of 890 active | shares compounds with PLK1 PBD block | Potency, µM (doses to about 76.9 µM), hits mostly inhibitors; also: nearly all actives have a fitted effect of over 70% in size
TbPYK ADP-Glo – inhibits T. brucei pyruvate kinase in orthogonal ADP-Glo assay; shares compounds with PLK1 PBD block; recombinant TbPYK, ADP-Glo luminescence, 60 min; Potency, µM (titrated, usually from 76.9 µM), most hits filed as inhibitors; 62% of 890 active; also: nearly all actives have a fitted effect of over 75% in size
Large screens that a line does not name were inactive (follow-up assays come after a bar, where shown). Compounds with a hit are over-represented: about 6.9% of the library has one in this group of screens. Calls follow the shape of the dose curve; as a rule, active = well fitted curve in the direction sought with a large enough effect; inconclusive = small, poorly fitted or top-dose-only effect, or another doubt; inactive = no such curve, though single readings can be large; an effect the other way counts as inactive or inconclusive.

Cc1ccc(NC2=C(NC(=O)c3ccccc3)C(=O)c3ccccc3C2=O)cc1Cl	L3MBTL1 inh inconclusive, HP1b binding inh 45µM, PLK1 PBD block 27µM, BAZ2B inh 14µM, JMJD2A Tudor inh 14µM | TbPYK confirm inconclusive | TbPYK ADP-Glo inconclusive
COc1cc(CNC(=O)c2sc3ncccc3c2-n2cccc2)cc(OC)c1OC	none (no result: L3MBTL1 inh, PLK1 PBD block)
CC1=C(C#N)C(=O)NC(=O)/C1=C/c1ccc(-c2ccc(S(N)(=O)=O)cc2)o1	L3MBTL1 inh inconclusive, HP1b binding inh inconclusive, VDR inh 25µM, PLK1 PBD block 9.5µM, BAZ2B inh 45µM, JMJD2A Tudor inh 71µM | TbPYK confirm inactive | TbPYK ADP-Glo inactive
O=C1Nc2ccccc2C(=O)C1(Cl)Cc1ccccc1 (stereo not drawn)	HP1b binding inh inconclusive, VDR inh 28µM, PLK1 PBD block 1.2µM, BAZ2B inh 79µM, JMJD2A Tudor inh 50µM | TbPYK confirm 3.2µM | TbPYK ADP-Glo 13µM
Cc1cc(S(=O)(=O)NCC(c2ccc(N(C)C)cc2)N2CCOCC2)ccc1F (stereo not drawn)	BAZ2B inh inconclusive, JMJD2A Tudor inh inconclusive (no result: L3MBTL1 inh, PLK1 PBD block)
COc1ccc(-n2c(N)c(C(=O)NCc3cccnc3)sc2=S)cc1	none (no result: L3MBTL1 inh)
O=C(O)c1ccccc1N/C=C\[N+](=O)[O-]	none (no result: L3MBTL1 inh)
COc1ccccc1CNC(=O)Cn1ncn2c(cc3sccc32)c1=O	none (no result: L3MBTL1 inh, PLK1 PBD block)
CCOC(=O)CNC(=O)CSc1nnc(-c2ccco2)n1Cc1ccco1	JMJD2A Tudor inh 28µM | TbPYK confirm 3.5µM | TbPYK ADP-Glo 14µM
O=C(c1ccccc1-n1cccn1)N1CCc2c([nH]c3ccccc23)C1c1ccccn1 (stereo not drawn)	BAZ2B inh inconclusive, JMJD2A Tudor inh inconclusive
O=C1C=C(c2ccccc2)C(=O)N1Nc1ccccc1	VDR inh inconclusive, PLK1 PBD block 8.4µM (no result: L3MBTL1 inh) | VDR inh confirm 5.6 | VDR FP 7.9µM | VDR bla reporter 21µM | VDR cytotox inconclusive | TbPYK confirm 16µM | TbPYK ADP-Glo 25µM
Cc1cccc(C(=O)Oc2csc(=S)n2C(=O)c2cccc(C)c2)c1	VDR inh inconclusive, PLK1 PBD block 4.7µM, BAZ2B inh inconclusive, JMJD2A Tudor inh inconclusive | VDR inh confirm 8.9 | VDR FP 2.8µM | VDR bla reporter inactive | VDR cytotox inactive | TbPYK confirm 1.3µM | TbPYK ADP-Glo 2.5µM
CC(C)c1ccc(NC(=O)CCNS(=O)(=O)c2ccc3c(c2)oc(=O)n3C)cc1	none (no result: L3MBTL1 inh, PLK1 PBD block)
Cc1ccc(S(=O)(=O)N/N=C/c2ccccc2F)cc1[N+](=O)[O-]	PLK1 PBD block inconclusive, BAZ2B inh inconclusive (no result: L3MBTL1 inh)
O=C(CSc1ccc(-c2nc3ccccc3[nH]2)cn1)N1CCN(C(=O)c2ccco2)CC1	VDR inh inconclusive, PLK1 PBD block 30µM, BAZ2B inh inconclusive, JMJD2A Tudor inh inconclusive | TbPYK confirm inconclusive | TbPYK ADP-Glo inconclusive
CCC(=O)N(CC)C1=C(O)c2ccccc2C(=O)C1=O	HP1b binding inh inconclusive, VDR inh 79µM, PLK1 PBD block 24µM, BAZ2B inh 45µM, JMJD2A Tudor inh 5.6µM | VDR inh confirm inconclusive | VDR FP inconclusive | VDR bla reporter inconclusive | VDR cytotox inconclusive | TbPYK confirm inactive | TbPYK ADP-Glo 25µM
COc1ccc(C2C(C(C)=O)=C(O)C(=O)N2Cc2ccccc2)c(OC)c1 (stereo not drawn)	none (no result: L3MBTL1 inh)
N/C(=N/OC(=O)c1ccccc1Cl)c1nonc1N	none (no result: L3MBTL1 inh, BAZ2B inh) | TbPYK confirm 25µM | TbPYK ADP-Glo inactive
CCN(CC)CCC(=O)NN	BAZ2B inh inconclusive
CCOC(=O)CNC(=O)CSc1nnc(-c2ccco2)n1N	none
CCCOc1ccc(CNC(=O)C(NS(=O)(=O)c2cccs2)C(C)C)cc1 (stereo not drawn)	none (no result: L3MBTL1 inh, PLK1 PBD block)
CSC1CCCCC1(O)CSc1nc2c(cc1C#N)CCCC2 (stereo not drawn)	HP1b binding inh inconclusive, PLK1 PBD block 27µM, JMJD2A Tudor inh 20µM | TbPYK confirm 7.9µM | TbPYK ADP-Glo 8.9µM
O=[N+]([O-])c1ccccc1-c1ccc(C(=S)N2CCCC2)o1	L3MBTL1 inh inconclusive, HP1b binding inh inconclusive, VDR inh 40µM, PLK1 PBD block 2.7µM, BAZ2B inh 40µM, JMJD2A Tudor inh 56µM | VDR inh confirm 21 | VDR FP inconclusive | VDR bla reporter inactive | VDR cytotox inactive | TbPYK confirm 18µM | TbPYK ADP-Glo 32µM
Cc1ccc(O)c(N=Nc2ccccc2)n1	JMJD2A Tudor inh inconclusive (no result: L3MBTL1 inh, BAZ2B inh) | TbPYK confirm 10µM | TbPYK ADP-Glo inactive
CC(C(=O)Nc1ccc(S(=O)(=O)N2CCOCC2)cc1)N1C(=O)C2CC=CCC2C1=O (stereo not drawn)	none
COc1ccc(COC(=O)N/N=C(\C)CC(=O)Nc2ccc(Cl)cn2)cc1	none
CC(=O)C(Sc1nn(C)c(=S)s1)C(=O)Nc1ccccc1 (stereo not drawn)	HP1b binding inh inconclusive, VDR inh 79µM, PLK1 PBD block 27µM, BAZ2B inh inconclusive, JMJD2A Tudor inh 50µM | TbPYK confirm 20µM | TbPYK ADP-Glo 28µM
CC(C)(C)OC(=O)N1O[C@H]2CC1[C@@H]1[C@@H]2N=NN1CCc1ccncc1	none (no result: BAZ2B inh) | TbPYK confirm 7.9µM | TbPYK ADP-Glo 14µM
CCS(=O)(=O)N1CCC(C(=O)N2CCN(Cc3ccccc3)CC2)CC1	none
CC1=CC(=O)C=CC1=Nc1ccc(N(C)C)cc1	PLK1 PBD block inconclusive (no result: L3MBTL1 inh, HP1b binding inh, VDR inh, BAZ2B inh, JMJD2A Tudor inh) | TbPYK confirm 22µM | TbPYK ADP-Glo inactive
CC1=NOC(=O)/C1=C\c1ccc(-c2ccccc2Br)o1	HP1b binding inh inconclusive, VDR inh 13µM, PLK1 PBD block 0.42µM, BAZ2B inh 25µM, JMJD2A Tudor inh 20µM (no result: L3MBTL1 inh) | VDR inh confirm 9.5 | VDR FP inconclusive | VDR bla reporter inconclusive | VDR cytotox inconclusive | TbPYK confirm inconclusive | TbPYK ADP-Glo inactive
O=C(NC(=S)Nc1cccc([N+](=O)[O-])c1)c1ccco1	none
Cn1nnc2c(N3CCN(c4cccc(Cl)c4)CC3)ncnc21	none (no result: L3MBTL1 inh, PLK1 PBD block)
